Measured values published in PubChem BioAssay AID488862 (Broad Institute, 2010).
About 1,200 (0.35%) of roughly 340,000 compounds were called active. What follows is part of a selection rich in actives, with near analogues and random picks from the rest. Values without a mark were called inactive. Rule as the data show it: active = inhibition above about 52%; inactive = the rest.

Assay: suppresses PrP 5' UTR mRNA reporter expression (AID 488862); also: 0 = median of the neutral control wells
Settings: cell-based PrP 5' UTR mRNA reporter, plate reader; stronger effect = higher value; concentration not given here

Compound	inhibition
Clc1ccc2nc3c(c(-c4ccccc4)c2c1)CNCC3	-16%
O=C(NCc1ccco1)c1ccc([N+](=O)[O-])cc1Cl	-16.6%
OCC1(Cc2ccccc2)CCN(Cc2cc3ccccc3o2)CC1	74.7% (active)
COc1cccc(CN(C)C(=O)CC23CC4CC(CC(C4)C2)C3)c1OC	-23.4%
OCCC1CN(Cc2ccc3nsnc3c2)CCN1C1CCCC1 (stereo not given)	-10%
COc1cc([N+](=O)[O-])ccc1NC(=S)N1CCN(c2ccccn2)CC1	60.8% (active)
Cc1ccc(S(=O)(=O)NCCSc2ccccc2)cc1[N+](=O)[O-]	-22.1%
CC(NC(=O)c1cccc2ccccc12)c1ccc2c(c1)CCCC2 (stereo not given)	-15.9%
COc1ccc(S(=O)(=O)Nc2ccc3oc(C)c(C(C)=O)c3c2)cc1	-20.1%
CCOC(=O)c1cc2sccc2n1Cc1ccc(C#N)cc1	-13.3%
Cc1ccc(/C=N/NC(=O)COc2ccccc2-c2ccccc2)cc1	70% (active)
COc1ccc(C(=O)/C=C/Nc2ccccn2)cc1	66% (active)
CC1(C)O[C@@H]2[C@H](O1)[C@@H](COS(=O)(=O)O)O[C@H]2n1cnc2c(=O)[nH]cnc21	-8.78%
CC(=O)Nc1ccc(C(=O)Nc2cc(S(=O)(=O)N3CCOCC3)ccc2N2CCOCC2)cc1	2.41%
O=S(=O)(c1ccc(Br)cc1)c1nc(-c2ccccc2)oc1N1CCOCC1	-6.56%
COc1ccc(C(=O)Nc2ccccc2C(=O)N/N=C/c2ccc(O)c(OC)c2)cc1	80.5% (active)
CS(=O)(=O)N(CC(=O)N1CCOCC1)c1ccc2c3c(cccc13)CC2	-19.4%
CCOC(=O)C1=C(N)N(c2ccc(C)cc2)C2=C(C(=O)CCC2)C1c1cccs1 (stereo not given)	-23.6%
Cc1ccc(-n2c(-c3ccc(Cl)cc3)n[nH]c2=S)cc1	-0.525%
O=C(c1cc2sccc2n1Cc1ccc(F)cc1)N1CCc2ccccc21	-33%

Compound	inhibition
CC(C)C(C)NC(=O)COc1nc2ccccc2nc1N(C)C1CCCCC1 (stereo not given)	-28.4%
COc1ccc(Cl)cc1NC(=O)[C@@H]1CCCN1C(=O)c1cccs1	-9.55%
CCOc1ccc(NC(=O)CCCCCN2C(=O)[C@@H]3Cc4ccccc4CN3C2=O)cc1	-14.6%
CC(=O)N1CCc2cc(S(=O)(=O)Nc3ccccc3N3CCN(C)CC3)ccc21	-36.7%
O=C(O)c1cccnc1NC1CCCC1	-17.1%
CN(c1ccc2nc3ccccc3c(=O)n2n1)C1CCCCC1	78.1% (active)
COc1cccc(-n2c(=S)[nH]c3c(oc4ccccc43)c2=O)c1	-5.49%
O=C1Nc2cc(C(=O)N3CCN(c4ccc(F)cc4)CC3)ccc2NC1CSCc1cccc(F)c1 (stereo not given)	-17.6%
CC1(C)C[C@H]2C3=CCC4[C@@]5(C)CC[C@H](O)[C@](C)(CO)C5CC[C@@]4(C)[C@]3(C)C[C@@H](O)[C@@]2(CO)[C@@H](O)[C@@H]1O (stereo not given in full)	-7.8%
Cc1cc(C(=O)CCC(=O)NNC(=O)c2ccccc2O)c(C)s1	4.28%
CCCS(=O)(=O)N1CCN(C(=O)c2cccs2)CC1	-11%
CC(C)CN1CC(C)C(=O)N(c2ccccc2)C1=S (stereo not given)	-12.4%
CCOc1ccc(C(=O)CCC(=O)NC2=NCCS2)cc1	-27.4%
CCCCNS(=O)(=O)CCNCc1ccccc1OC	60.7% (active)
O=S(=O)(Nc1ccc2nc(N3CCOCC3)sc2c1)c1ccccc1	-104%
COc1ccc(CCNC(=O)C2CCCN2C(=O)Nc2ccccc2)cc1OC (stereo not given)	-48%
CCCc1ccc(OCC(O)CN2CCN(C(=O)OCC)CC2)cc1 (stereo not given)	-12.3%
CC(=NCc1ccc2c(c1)OCO2)C1=C(O)c2ccccc2C1=O	1.49%
Cc1ccc(Cc2cnc(N)s2)o1	-14.5%
O=C(c1ccc(Cl)nc1)N1CCN(S(=O)(=O)c2ccc3c(c2)OCCO3)CC1	-18.9%

Compound	inhibition
COc1ccc(OC)c(Cc2nnc(CCC(=O)NC3CCCC3)o2)c1	0.259%
Cc1cc(Nc2ccccc2)n(C(=O)c2ccc(N)cc2)n1	67.9% (active)
COc1ccc(OC)c(NC(=O)c2sc3nc(C)cc(C)c3c2N)c1	-9.33%
CCOC(=O)c1c(/N=C/c2cc(C)ccc2O)sc2c1CCC2	-12.5%
O=C(CSC1c2ccccc2-c2ccccc21)N/N=C/c1ccccc1	9.76%
O=[N+]([O-])c1ccc(NC(=S)N2CCN(c3ccccn3)CC2)cc1	-31.5%
O=C1/C(=C/c2ccc(F)cc2)SC(=S)N1CCCC(=O)N1CCCCC1CCO (stereo not given)	-14.7%
COC(=O)c1cc(S(=O)(=O)NC2CCN(Cc3ccccc3)CC2)cn1C	-8.61%
O=C(O)CCCCCNc1ncnc2ccc(Br)cc12	6.38%
CSc1nc(-c2ccccc2)nc(C(Cl)Cl)n1	86.3% (active)
O=[N+]([O-])c1ccc(C=NN=Cc2ccc([N+](=O)[O-])cc2)cc1	-32.5%
CSc1nnc2ccc(-c3ccc(C)cc3)nn12	0.671%
CCCn1nc(NS(=O)(=O)c2ccccc2)c2cc3cc(C)ccc3nc21	-7.37%
COC1C(O)C(C)OC(OC2CCC3(C=O)C(CCC4C3CCC3(C)C(C5=CC(=O)OC5)CCC43O)C2)C1O (stereo not given)	89.8% (active)
COc1cccc2c1C(=O)c1c(O)c3c(c(O)c1C2=O)CC(O)(C(C)=NNC(=O)c1ccc(Cl)c(Cl)c1)CC3OC1CC(N)C(O)C(C)O1 (stereo not given)	81% (active)
COc1ccc(C(=O)C2CCCN(C(=O)c3cnsn3)C2)c(C)c1 (stereo not given)	-10.1%
COc1ccc(S(=O)(=O)Nc2cc(C)on2)cc1NC(C)=O	-6.37%
Oc1ccc(N2CCN(C(=S)NCc3ccccc3)CC2)cc1	87.9% (active)
O=C(CN1C2CCC1CC(NC(=O)C1CC1)C2)NCc1ccccc1 (stereo not given)	-21.6%
Cc1ccsc1C(=O)OCC(=O)Nc1cccc(F)c1	-13.8%
